Our source for the Potency and outcome values is PubChem BioAssay (Tox21).

Each structure is given as a SMILES string. Results filed as inconclusive are left out. Calls of active or inactive are those of the source. Unless noted, calls follow the shape of the dose curve; as a rule, active = well fitted curve in the direction sought with a large enough effect in the repeat runs; inconclusive = weak or mixed curves; inactive = no such curve, though single readings can be large; an effect the other way counts as inactive or inconclusive.

The nature of experiment [1]: qHTS assay to identify small molecule antagonists of the sonic hedgehog signaling (Shh) pathway (AID 1259369; calls by dose curve; also: nearly all actives have a fitted effect of over 45% in size; also: potency is read from the fitted curve at half-maximal effect). The essentials:
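NIH/3T3 stable Gli1-Luc clone, 2,000 cells/well, 4hr settle; cpd + conditioned medium 24hr; Luc reagent 30min RT; luminescence.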
In general terms: In qHTS, concentration-response curves come from the screen itself.

For experiment [2], the target named is Estrogen receptor beta (Homo sapiens) (UniProt Q92731). In words: qHTS assay to identify small molecule agonists of the estrogen receptor beta (ER-beta) signaling pathway (AID 1259377; active = well fitted activation curve with a large enough effect in the signal ratio in the repeat runs, not every such curve was filed as active; the % refers to the signal ratio). The essentials: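 Agonist mode cell assay in GripTite HEK293T cells expressing an ER-beta fusion that drives beta-lactamase from an Upstream Activator Sequence; 16 hr compound exposure at 37C, then 2 h LiveBLAzer B/G FRET substrate at room temperature, fluorescence read-out.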
Sequence of Estrogen receptor beta (Homo sapiens) (Q92731 whole entry, looked up, the tested form may be a part): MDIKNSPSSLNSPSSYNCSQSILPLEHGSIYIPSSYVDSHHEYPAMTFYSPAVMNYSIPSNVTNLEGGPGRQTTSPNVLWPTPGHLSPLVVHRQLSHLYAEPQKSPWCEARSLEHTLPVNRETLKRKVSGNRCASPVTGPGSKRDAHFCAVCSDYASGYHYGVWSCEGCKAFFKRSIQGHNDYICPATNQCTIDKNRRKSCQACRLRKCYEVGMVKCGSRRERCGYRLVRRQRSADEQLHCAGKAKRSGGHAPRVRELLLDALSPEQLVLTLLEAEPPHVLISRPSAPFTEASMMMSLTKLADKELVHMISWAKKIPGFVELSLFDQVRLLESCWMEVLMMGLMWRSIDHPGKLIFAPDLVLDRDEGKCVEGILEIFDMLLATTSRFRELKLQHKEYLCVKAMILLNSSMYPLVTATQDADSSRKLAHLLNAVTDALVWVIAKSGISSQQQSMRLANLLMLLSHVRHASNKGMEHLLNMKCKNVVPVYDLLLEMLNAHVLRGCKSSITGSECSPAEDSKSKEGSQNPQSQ

The nature of experiment [3]: qHTS assay to identify small molecule agonists of the androgen receptor (AR) signaling pathway in the presence of an antagonist - cell viability counter screen (AID 1259379). Also: nearly all actives have a fitted effect of over 25% in size. Also: potency is read from the fitted curve at half-maximal effect. The gist of the method:
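MDA-kb2 viability measured by CellTiter-Fluor fluorescence in the same wells as the luciferase signal; nilutamide 3.0uM final; 15-point compound titration; 16 hr at 37C.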

Experiment [4] in a line: qHTS assay to identify small molecule antagonists of the estrogen receptor beta (ER-beta) signaling pathway - cell viability counter screen (AID 1259382). Also: series mostly up to about 92 µM; nearly all actives have a fitted effect of over 55% in size. The essentials: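 Readout: luminescence, CellTiter-Glo, same wells as bla assay. System: ER-beta-UAS-bla GripTite HEK293T, 2% charcoal-stripped FBS. Exposure: compounds plus 1nM 17-beta-estradiol, 16 hr, 37C.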
Experiment [5] concerns the target Estrogen receptor (Homo sapiens) (UniProt P03372). Put plainly: qHTS assay to identify small molecule agonists of the estrogen receptor alpha (ER-alpha) signaling pathway in the presence of an antagonist (AID 1259383; calls by dose curve; also: top concentration of the series differs between compounds; nearly all actives have a fitted effect of over 15% in size). The gist of the method: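 Quantitative HTS confirmation: compounds titrated at 15 concentrations onto estrogen-deprived VM7Luc4E2 cells carrying a four-ERE luciferase construct, with ICI-182,780 present at 10.0nM final. Signal is luminescence after 22hr exposure.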

Experiment [6] is described as follows: qHTS assay to identify small molecule agonists or antagonists of the thyroid stimulating hormone receptor (TSHR) signaling pathway - wild type cell line counter screen (AID 1259384; calls by dose curve). The essentials: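 Wild-type Hek293 cells, 800/well, 18 h at 37C, then compound with Ro20-1724 for 30 min RT. cAMP by HTRF (cAMP-d2/anti-cAMP cryptate), 1 h RT, fluorescence read. 15 concentrations, triplicates.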

Experiment [7] has as its target Thyrotropin receptor (Homo sapiens) (UniProt P16473). In words: qHTS assay to identify small molecule antagonists of the thyroid stimulating hormone receptor (TSHR) signaling pathway (AID 1259385; calls by dose curve; also: nearly all actives have a fitted effect of over 20% in size). The essentials:
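TSHR-HEK293 cells (800/well) plated 18 h, then compounds with Ro20-1724 and TSH at 1.5 ng/mL final, 30 min at room temperature. cAMP quantified by HTRF (cAMP-d2/anti-cAMP-cryptate, 1 h); 15 concentrations in triplicate.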

In experiment [8] the target is Progesterone receptor (Homo sapiens) (UniProt P06401). Put plainly: qHTS assay to identify small molecule agonists of the progesterone receptor (PR) signaling pathway (AID 1346784; calls by dose curve; also: nearly all actives have a fitted effect of over 30% in size). The essentials: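 Cells (PR-UAS-bla HEK 293T, GripTite) were plated in assay medium containing 2% charcoal-stripped FBS and incubated 6 hr. Test compounds in DMSO were added for 16 hr at 37C. FRET substrate was then loaded for 2 hr at room temperature before fluorescence reading.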
Sequence of Progesterone receptor (Homo sapiens) (P06401 whole entry, looked up): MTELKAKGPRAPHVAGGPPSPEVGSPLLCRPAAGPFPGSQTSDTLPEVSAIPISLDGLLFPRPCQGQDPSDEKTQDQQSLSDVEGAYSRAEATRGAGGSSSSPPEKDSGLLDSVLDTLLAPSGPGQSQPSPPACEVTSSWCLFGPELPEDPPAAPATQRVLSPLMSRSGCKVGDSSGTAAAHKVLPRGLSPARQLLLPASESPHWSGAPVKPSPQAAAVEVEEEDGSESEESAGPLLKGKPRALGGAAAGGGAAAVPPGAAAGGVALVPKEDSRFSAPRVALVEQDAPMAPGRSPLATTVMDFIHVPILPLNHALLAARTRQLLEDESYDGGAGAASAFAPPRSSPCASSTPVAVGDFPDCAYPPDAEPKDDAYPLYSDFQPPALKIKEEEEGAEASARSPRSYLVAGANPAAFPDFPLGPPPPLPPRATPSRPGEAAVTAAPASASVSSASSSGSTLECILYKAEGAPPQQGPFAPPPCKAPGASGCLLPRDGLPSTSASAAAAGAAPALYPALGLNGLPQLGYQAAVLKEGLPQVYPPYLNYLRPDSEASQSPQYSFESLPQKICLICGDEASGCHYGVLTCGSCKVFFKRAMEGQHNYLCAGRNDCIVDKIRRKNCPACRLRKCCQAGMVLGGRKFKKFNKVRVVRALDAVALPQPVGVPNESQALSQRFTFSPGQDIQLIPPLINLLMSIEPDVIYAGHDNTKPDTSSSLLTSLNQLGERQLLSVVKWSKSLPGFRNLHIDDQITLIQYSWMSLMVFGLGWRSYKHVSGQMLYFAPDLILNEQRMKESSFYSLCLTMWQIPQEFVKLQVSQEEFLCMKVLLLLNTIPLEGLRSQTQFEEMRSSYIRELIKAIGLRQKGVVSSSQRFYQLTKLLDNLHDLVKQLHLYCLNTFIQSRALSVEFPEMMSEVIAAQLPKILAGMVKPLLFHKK

The target is the same in experiment [9]. In words: qHTS assay to identify small molecule antagonists of the progesterone receptor (PR) signaling pathway (AID 1346795; active = well fitted inhibition curve with a large enough effect in the signal ratio in the repeat runs, not every such curve was filed as active; the % refers to the signal ratio; also: potency is read from the fitted curve at half-maximal effect). The essentials: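 Antagonist mode: compounds tested against 1 nM (final) promegestone stimulation in HEK293T cells expressing PR-UAS-bla reporter, 16 hr at 37C, 5% CO2; beta-lactamase activity detected via B/G FRET substrate after 2 hr at room temperature.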

Experiment [10] in a line: qHTS assay to identify small molecule antagonists of the progesterone receptor (PR) signaling pathway - cell viability counter screen (AID 1346798). Also: series mostly up to about 92 µM; nearly all actives have a fitted effect of over 50% in size. The essentials:
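Counter screen for cytotoxicity: viability of PR-UAS-bla HEK293T cells was measured with CellTiter-Glo luminescence following 16 hr compound exposure in the presence of R5020.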

A short description of experiment [11]: qHTS assay to identify small molecule agonists of the progesterone receptor (PR) signaling pathway - cell viability counter screen (AID 1346799; calls by dose curve; also: nearly all actives have a fitted effect of over 45% in size). The essentials:
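Cells (PR-UAS-bla HEK293T) are plated at 3,000/well in 2% charcoal-stripped FBS medium, rested 6 hr, dosed and incubated 16 hr at 37C. CellTiter-Glo is then added and luminescence measured after 30 min at room temperature.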

Experiment [12] is described as follows: qHTS assay to identify small molecule antagonists of the TGF-beta/Smad signaling pathway - cell viability counter screen (AID 1346824). Also: nearly all actives have a fitted effect of over 50% in size. The gist of the method: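 SBE-bla HEK 293T cells, incubated overnight, then compound plus 0.25 ng/mL TGF-beta1 (stock added) for 5 hr at 37 C. Viability was read in the same wells by CellTiter-Glo luminescence after 30 min at room temperature.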

A short description of experiment [13]: qHTS assay to identify small molecule agonists of the TGF-beta/Smad signaling pathway - cell viability counter screen (AID 1346829). Also: top concentration of the series differs between compounds; nearly all actives have a fitted effect of over 45% in size. The essentials:
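Compound-treated SBE-bla HEK 293T cells (5 hr, 37 C) were assessed for viability with CellTiter-Glo in parallel with the reporter read.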

A short description of experiment [14]: qHTS assay to identify small molecule agonists of the TGF-beta/Smad signaling pathway (AID 1346859; active = well fitted activation curve with a large enough effect in the signal ratio in the repeat runs, not every such curve was filed as active; the % refers to the signal ratio; also: series mostly up to about 77 µM). The gist of the method: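 Reporter line: HEK 293T with stably integrated SBE-controlled beta-lactamase. Compound exposure lasts 5 hr at 37 C and 5% CO2; substrate loading follows for 2 hr at room temperature, with emission read at 460 and 530 nm.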
In experiment [15] the target is Thyrotropin-releasing hormone receptor (Homo sapiens) (UniProt P34981). In words: qHTS assay to identify small molecule antagonists of the thyrotropin-releasing hormone receptor (TRHR) signaling pathway (AID 1346877; active = well fitted inhibition curve with a large enough effect in the repeat runs, not every such curve was filed as active; also: series mostly up to about 51 µM). The gist of the method:
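Overnight-plated (18 h, 37 °C) HEK293 cells expressing TRHR were dye-loaded 2 h, treated with compound, then stimulated with TRH at 1 nM final. Fluorescence intensity was captured every second for 3 min.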

For experiment [16] the target is unchanged. In words: qHTS assay to identify small molecule agonists of the thyrotropin-releasing hormone receptor (TRHR) signaling pathway (AID 1346891; calls by dose curve;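 also: HEK293 cells expressing TRHR with calcium dye readout; series mostly up to about 58 µM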). The essentials: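 Cells: TRHR-Hek293, seeded and incubated 18 h. Dye loading: 2 h at 37 °C. Compound added from DMSO stock by pin tool. Read-out: kinetic calcium fluorescence over 3 min.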
Experiment [17] can be described thus: qHTS assay to identify small molecule agonists of the estrogen receptor alpha (ER-alpha) signaling pathway in the presence of an antagonist - cell viability counter screen (AID 1259386).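 Also: cells exposed to compounds for 22 h at 37 °C before the viability read; nearly all actives have a fitted effect of over 30% in size.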 Also: potency is read from the fitted curve at half-maximal effect. The gist of the method: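 The test measures whether compounds kill ER-alpha reporter cells (VM7Luc4E2) under antagonist co-treatment (ICI-182,780, 10.0nM). Fluorescence from CellTiter-Fluor is read after a 22hr exposure.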

Experiment [18] in a line: qHTS assay to identify small molecule agonists of the estrogen receptor beta (ER-beta) signaling pathway - cell viability counter screen (AID 1259380). Also: nearly all actives have a fitted effect of over 30% in size. Also: potency is read from the fitted curve at half-maximal effect. The essentials:
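Measured: luminescence from CellTiter-Glo after 30 min at room temperature, added to wells already read for the LiveBLAzer FRET reporter (2 hr substrate); ER-beta-UAS-bla HEK293T cells had 16 hr compound treatment at 37C, 5% CO2.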

In experiment [19] the target is Androgen receptor (Homo sapiens) (UniProt P10275). In words: qHTS assay to identify small molecule agonists of the androgen receptor (AR) signaling pathway in the presence of an antagonist (AID 1259381; calls by dose curve; also: nearly all actives have a fitted effect of over 15% in size). The gist of the method:
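Luminescent ONE-Glo read, 30min at room temperature, follows 16hr compound exposure (15 concentrations) of MDA-kb2 cells at 37C, 0% CO2, with nilutamide added at 3.0uM final.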

For experiment [20], the target named is Estrogen receptor beta (Homo sapiens) (UniProt Q92731). Put plainly: qHTS assay to identify small molecule antagonists of the estrogen receptor beta (ER-beta) signaling pathway (AID 1259378; active = well fitted inhibition curve with a large enough effect in the signal ratio in the repeat runs, not every such curve was filed as active; the % refers to the signal ratio; also: potency is read from the fitted curve at half-maximal effect). The essentials: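 ER-beta-UAS-bla HEK293T cells in 2% charcoal-stripped FBS medium treated with compound plus 1nM final 17-beta-estradiol for 16 hr at 37C. Beta-lactamase reporter read by FRET substrate fluorescence after 2 hours at room temperature.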

Sequence of Thyrotropin-releasing hormone receptor (Homo sapiens) (P34981 whole entry, looked up): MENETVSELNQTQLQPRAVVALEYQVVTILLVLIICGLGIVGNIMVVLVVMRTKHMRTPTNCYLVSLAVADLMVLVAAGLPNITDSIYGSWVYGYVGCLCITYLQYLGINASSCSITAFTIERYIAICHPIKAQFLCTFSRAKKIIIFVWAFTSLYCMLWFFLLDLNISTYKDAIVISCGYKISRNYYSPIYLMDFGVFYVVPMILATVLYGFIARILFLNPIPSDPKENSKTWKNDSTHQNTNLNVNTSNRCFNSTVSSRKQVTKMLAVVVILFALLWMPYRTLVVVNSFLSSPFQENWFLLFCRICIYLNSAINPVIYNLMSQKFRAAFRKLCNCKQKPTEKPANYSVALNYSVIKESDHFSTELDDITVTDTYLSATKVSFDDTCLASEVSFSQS
Sequence of Thyrotropin receptor (Homo sapiens) (P16473 whole entry, looked up): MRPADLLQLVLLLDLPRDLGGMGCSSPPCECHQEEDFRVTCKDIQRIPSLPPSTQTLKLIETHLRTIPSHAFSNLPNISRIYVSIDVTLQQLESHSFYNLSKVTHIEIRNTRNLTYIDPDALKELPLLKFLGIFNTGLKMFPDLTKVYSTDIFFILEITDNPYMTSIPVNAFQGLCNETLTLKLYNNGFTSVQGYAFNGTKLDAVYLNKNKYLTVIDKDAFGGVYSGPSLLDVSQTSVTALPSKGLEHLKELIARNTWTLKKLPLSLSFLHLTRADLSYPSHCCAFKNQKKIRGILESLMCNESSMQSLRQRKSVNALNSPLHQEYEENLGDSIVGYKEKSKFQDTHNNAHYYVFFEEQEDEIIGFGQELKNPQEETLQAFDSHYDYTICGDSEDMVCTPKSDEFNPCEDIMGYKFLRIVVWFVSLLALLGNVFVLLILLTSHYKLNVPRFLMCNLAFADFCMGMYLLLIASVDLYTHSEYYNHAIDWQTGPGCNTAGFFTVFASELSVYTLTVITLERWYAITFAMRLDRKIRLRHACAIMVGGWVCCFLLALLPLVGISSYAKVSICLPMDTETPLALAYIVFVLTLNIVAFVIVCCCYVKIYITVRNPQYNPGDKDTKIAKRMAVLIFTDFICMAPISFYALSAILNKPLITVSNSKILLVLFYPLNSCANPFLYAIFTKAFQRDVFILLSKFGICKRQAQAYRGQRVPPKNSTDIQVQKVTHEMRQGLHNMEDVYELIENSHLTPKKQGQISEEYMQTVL
Sequence of Estrogen receptor (Homo sapiens) (P03372 whole entry, looked up): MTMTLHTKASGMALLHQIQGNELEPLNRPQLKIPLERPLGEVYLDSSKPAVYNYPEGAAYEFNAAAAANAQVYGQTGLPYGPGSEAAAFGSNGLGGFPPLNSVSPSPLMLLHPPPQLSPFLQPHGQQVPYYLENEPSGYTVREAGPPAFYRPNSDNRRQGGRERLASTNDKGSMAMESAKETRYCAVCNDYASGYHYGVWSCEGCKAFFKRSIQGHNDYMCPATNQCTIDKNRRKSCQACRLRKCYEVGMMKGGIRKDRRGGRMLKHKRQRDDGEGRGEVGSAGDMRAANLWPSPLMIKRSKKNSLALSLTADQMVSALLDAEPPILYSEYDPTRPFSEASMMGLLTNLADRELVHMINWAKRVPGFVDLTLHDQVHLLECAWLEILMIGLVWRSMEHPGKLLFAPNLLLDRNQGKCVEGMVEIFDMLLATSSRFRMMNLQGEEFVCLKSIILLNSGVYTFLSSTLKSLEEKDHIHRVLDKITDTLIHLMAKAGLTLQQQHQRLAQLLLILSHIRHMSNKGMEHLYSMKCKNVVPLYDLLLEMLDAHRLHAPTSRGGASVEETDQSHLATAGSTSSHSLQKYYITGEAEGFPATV
Sequence of Androgen receptor (Homo sapiens) (P10275 whole entry, looked up): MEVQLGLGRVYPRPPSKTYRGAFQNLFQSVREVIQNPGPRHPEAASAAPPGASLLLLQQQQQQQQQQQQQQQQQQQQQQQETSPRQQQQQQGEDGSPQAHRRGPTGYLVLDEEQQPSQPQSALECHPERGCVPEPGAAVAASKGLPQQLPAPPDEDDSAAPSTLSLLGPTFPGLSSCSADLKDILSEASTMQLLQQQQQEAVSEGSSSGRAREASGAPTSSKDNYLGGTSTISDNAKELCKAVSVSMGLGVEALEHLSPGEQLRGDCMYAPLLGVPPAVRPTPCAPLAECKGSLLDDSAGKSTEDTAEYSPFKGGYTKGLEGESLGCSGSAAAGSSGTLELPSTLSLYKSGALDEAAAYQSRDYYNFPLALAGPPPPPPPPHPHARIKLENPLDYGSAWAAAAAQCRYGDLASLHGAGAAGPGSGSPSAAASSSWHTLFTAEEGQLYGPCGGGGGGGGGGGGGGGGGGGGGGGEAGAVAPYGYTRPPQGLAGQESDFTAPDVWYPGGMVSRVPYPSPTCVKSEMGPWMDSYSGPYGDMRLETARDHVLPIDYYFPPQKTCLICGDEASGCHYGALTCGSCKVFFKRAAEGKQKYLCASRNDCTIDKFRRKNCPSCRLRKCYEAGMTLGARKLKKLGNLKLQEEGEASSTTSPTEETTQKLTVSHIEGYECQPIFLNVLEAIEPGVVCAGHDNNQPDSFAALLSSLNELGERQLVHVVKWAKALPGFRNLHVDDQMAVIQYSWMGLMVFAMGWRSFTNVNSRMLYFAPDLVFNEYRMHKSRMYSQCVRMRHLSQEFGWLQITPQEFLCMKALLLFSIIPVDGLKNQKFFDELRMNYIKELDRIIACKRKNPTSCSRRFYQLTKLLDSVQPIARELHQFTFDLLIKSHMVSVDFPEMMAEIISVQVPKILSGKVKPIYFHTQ

`CC(C)(O)c1ccc(CNC(=O)c2cccnc2Oc2ccc3nonc3c2)cc1`: the Potency in experiment [1] is 0.486 µM (active). Also, the Potency entry in [2], in experiment [3], in experiment [4], in experiment [5], in [7] and in [8] was “inactive” each time. In addition, the Potency result in [9], in [10], in experiment [11], in experiment [12], in experiment [13] and in experiment [14] was “inactive” throughout. For the same compound, the Potency entry in experiment [16] is “inactive”. In addition, the compound was called inactive in [6] and in [15].
As for `CCC1NC(=O)c2cc(S(N)(=O)=O)c(Cl)cc2N1` (stereo not drawn), the Potency result in experiment [1], in experiment [2], in experiment [3], in experiment [4], in experiment [7] and in experiment [17] was “inactive” each time. For the same compound, the Potency result in [8], in [9], in experiment [10], in experiment [11], in [12] and in [13] was “inactive” each time. In addition, the Potency entry in [14] and in [16] was “inactive” each time. The compound was called inactive in experiment [6] and in experiment [15].
For `CCn1cc(C(=O)O)c(=O)c2cc(F)c(N3CCNCC3)cc21`, the Potency entry in experiment [1], in [2], in [3], in [18], in [4] and in experiment [5] was “inactive” in each case. In addition, the Potency result in [7], in [17], in [8], in [9], in [10] and in experiment [11] was “inactive” in each case. The Potency result in [12], in experiment [13], in experiment [14] and in experiment [16] was “inactive” throughout. Besides, the compound was classed as inactive in experiment [6] and in experiment [15].
For the compound `CCCCCCCCCI`, the Potency result in experiment [1], in experiment [2], in experiment [3], in experiment [18], in [4] and in experiment [5] was “inactive” throughout. Further, the Potency entry in experiment [17], in experiment [9], in experiment [10], in experiment [11], in experiment [12] and in experiment [14] was “inactive” throughout. Also, the Potency entry in experiment [16] is “inactive”. Besides, the result in experiment [6] and in experiment [15] was inactive.
`O=C=Nc1cccc(C(F)(F)F)c1`: the Potency entry in experiment [1], in experiment [2], in experiment [3], in experiment [19], in experiment [4] and in [5] was “inactive” throughout. Also, the Potency entry in experiment [7], in experiment [17], in experiment [9], in experiment [10], in experiment [12] and in [13] was “inactive” in each case. Moreover, the Potency result in experiment [14] and in experiment [16] was “inactive” in each case. Also, in experiment [18], the Potency is 30.4 µM (active). In addition, the compound was called inactive in experiment [15].
In the case of `Cc1c(C)c2c(c(C)c1OC(=O)CCC(=O)OCCO)CC[C@@](C)(CCC[C@H](C)CCC[C@H](C)CCCC(C)C)O2`, the Potency result in [1], in experiment [2], in [3], in experiment [5], in [7] and in [17] was “inactive” throughout. The Potency result in experiment [12], in [13], in experiment [14] and in [16] was “inactive” each time. Besides, the figures for the Potency in experiment [20] and in experiment [9] were 13.3 µM (active) and 26.6 µM (active), respectively. The result in experiment [6] and in experiment [15] was inactive.
On to `C=CC(=O)OCC1CC2CC1C1CCC(COC(=O)C=C)C21` (stereo not drawn), for which the Potency in experiment [1] was 19.3 µM (active). The Potency result in experiment [2], in experiment [3], in experiment [4], in experiment [17], in [10] and in experiment [11] was “inactive” in each case. The Potency result in [12], in experiment [13], in experiment [14] and in experiment [16] was “inactive” throughout. The call in experiment [6] and in experiment [15] was inactive.
Consider `Cc1ccccc1S`, for which the Potency result in experiment [1], in experiment [2], in experiment [3], in experiment [18], in experiment [4] and in experiment [5] was “inactive” in each case. Moreover, the Potency result in experiment [7], in [17], in [8], in [9], in experiment [10] and in experiment [11] was “inactive” throughout. Further, the Potency result in experiment [12], in experiment [13], in experiment [14] and in experiment [16] was “inactive” throughout. Moreover, the compound was classed as inactive in experiment [6] and in [15].
On to `Oc1cc2c(cc1O)[C@H]1c3ccc(O)c(O)c3OC[C@@]1(O)C2`, for which the Potency in [1] was 17.4 µM (active); in experiment [3] it was 61.9 µM (active); in experiment [17], 27.6 µM (active). In addition, the Potency entry in experiment [2], in experiment [18], in experiment [4], in [5], in [12] and in experiment [13] was “inactive” throughout. Also, the Potency result in [14] and in experiment [16] was “inactive” throughout. The call in experiment [15] was inactive.
